Bioassay records (PubChem BioAssay)
TLR4 MyD88 blk – TLR4-MyD88 interaction inhibition; O00206; Cell-based TLR4-MyD88 binding inhibition assay; inhibition, % at 10 µM; 16,000 compounds, 0.06% hits; AID 811; in the data active = inhibition above about 45%
rat GALR2 agon – GALR2 (rat) receptor agonism | cell-based GALR2 agonist screen | activation, % at 10 µM | 16,000 compounds, 0.5% hits | AID 833; in the data active = activation above about 15%
Target sequence (O08726 whole entry, looked up): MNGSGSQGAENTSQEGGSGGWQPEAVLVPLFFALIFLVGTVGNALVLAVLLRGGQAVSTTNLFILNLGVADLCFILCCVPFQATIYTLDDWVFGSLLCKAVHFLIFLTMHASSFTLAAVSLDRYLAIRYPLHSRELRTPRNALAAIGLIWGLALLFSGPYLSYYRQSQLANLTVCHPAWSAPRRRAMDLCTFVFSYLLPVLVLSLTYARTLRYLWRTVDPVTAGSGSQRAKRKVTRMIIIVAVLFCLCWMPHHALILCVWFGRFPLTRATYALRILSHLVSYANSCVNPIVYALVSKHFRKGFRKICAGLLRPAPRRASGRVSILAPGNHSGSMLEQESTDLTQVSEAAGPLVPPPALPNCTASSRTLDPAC
PME-1 Maybr inh – inhibitors of human PME-1 in Maybridge library | recombinant PME-1, FP-Rh probe fluorescence polarization | 16,000 compounds, 0.5% hits | inhibition, % at 9 µM | Q9Y570; in the data active = inhibition above about 30%
S1P1 ag – S1P1 (human) receptor agonism; P21453; S1P1 agonist cell-based reporter assay; activation, % at 4.5 µM; 16,000 compounds, 1.5% hits; AID 1044; in the data active = activation above about 80%
KOR antag MB – blocks the human kappa opioid receptor, Maybridge compounds. P41145. OPRK1 cells, antagonist mode, fluorescence readout. inhibition, % at 9 µM. 16,000 compounds, 0.4% hits. AID 652031; in the data active = inhibition above about 50%
NOTCH agonist – activates NOTCH signaling in reporter cells; AID 434982; NOTCH signaling luciferase reporter cells, luminescence; activation, % at 2.5 µM; 15,000 compounds, 0.4% hits; in the data active = activation above about 2.2%
Large screens that a line does not name were inactive. An excerpt weighted towards active compounds, which were near 3.2% of everything screened.

FC(F)(F)c1ccnc(NCc2ccc3c(c2)OCO3)n1	none
Cc1oc(C(C)(C)C)cc1C(=O)Nc1ccccc1	none
O=[N+]([O-])c1cccc(-c2ccc(/C=N/NC(=S)NCc3ccco3)o2)c1	PME-1 Maybr inh 36.4
Cc1onc(-c2ccccc2)c1CN1CCOCC1	none (no result: TLR4 MyD88 blk)
O=c1oc2ccc([N+](=O)[O-])cc2cc1-n1cccc1	none
N#CCC(=O)N1CCSCC1	none
O=C(CCN1CCCCC1)c1ccc2c(c1)OCCCO2	none
COc1ccccc1NC(=O)c1cncc(C#Cc2ccccc2)c1	none
Oc1c(Cl)c2nc3ccccc3nc2c2ccccc12	none
CSc1cc(-c2ccncc2)nc(-c2cccs2)c1	none
Cc1ccc(-n2nnnc2-c2cnc(N)nc2-c2ccccc2)cc1	none
COc1ccc(-c2noc(-c3ccccc3)n2)cc1OC1CCCC1	S1P1 ag 98.3
Clc1ccc2c(N3CCC(n4cccc4)CC3)ccnc2c1	none (no result: NOTCH agonist)
N/C(CS(=O)(=O)c1ccccc1)=N\OS(=O)(=O)c1ccc(Cl)cc1	none
COc1ccc(-c2nc(-c3ccc(OS(=O)(=O)N(C)C)cc3)no2)cc1OC	S1P1 ag 107.3 (no result: TLR4 MyD88 blk)
Nc1nc(N)c(Br)c(=O)[nH]1	none
CCCn1c(Cc2ccc(Cl)c(Cl)c2)n[nH]c1=S	none
CSC(=NCc1c(N(C)C)cccc1N(C)C)NS(=O)(=O)c1ccccc1	S1P1 ag 94.8 (no result: NOTCH agonist)
N#CC(C#N)=C1SC=C(c2ccc(Cl)cc2)S1	none
C=C(C)c1ccccc(=O)c1O	NOTCH agonist 4.9
Cc1ccc(SC#N)c(N)n1	none
CN(C)/C=C/C(=O)c1csc2ccccc12	none
CCOC(=O)c1cc(C)nn1S(=O)(=O)c1ccc(Cl)c(Cl)c1	none
Cc1cc(C(=O)NNC(=O)c2ccco2)nn1C(C)(C)C	none
CC(=O)c1sc(COc2ccc(Cl)cc2)nc1C	none
O=Cc1c(O)c2ccccc2c2ccccc12	PME-1 Maybr inh 30.6, KOR antag MB 72.4
CC(C)(C)c1ccc(C(=O)c2ncc[nH]2)cc1	S1P1 ag 102.8
c1ccc(-c2cc3ncnc(NCc4ccc5c(c4)OCO5)c3s2)cc1	KOR antag MB 61.0
N#Cc1c(Cl)cccc1Oc1ccc(S(=O)(=O)NNc2c(Cl)cncc2Cl)cc1	S1P1 ag 108.3
COC(=O)/C=C1\SC(c2ccccc2)=NC1=O	none
N#C/C(=N\Nc1ccc(C(F)(F)F)cc1)S(=O)(=O)c1cccs1	S1P1 ag 110.4
c1csc(-c2nn[nH]n2)c1	NOTCH agonist 2.9
COc1ccc(OC(=O)c2ccc3ncccc3c2)cc1	none
O=C(NCc1ccco1)c1ccc(Cl)cc1[N+](=O)[O-]	none
CCOC(=O)c1noc(C)c1/C(C)=N/Nc1ccccc1Cl	none
O=c1c(C=Nc2ccccc2)c(Nc2ccccc2)[nH]n1-c1ccccc1	PME-1 Maybr inh 84.5
N#C/C(=C\c1c(Cl)cccc1Cl)C(=O)Nc1ccc(F)c(Cl)c1	rat GALR2 agon 20.2
Cc1cc(C(=O)NNS(=O)(=O)c2cccc3cccnc23)nn1C(C)(C)C	NOTCH agonist 3.2
O=C(Cc1ccccc1Cl)N/N=C(/C(=O)O)c1ccccc1	PME-1 Maybr inh 38.2
N#C/C(=C\c1ccccn1)C(N)=O	none
O=C(COc1ccc(C2=NCCS2)cc1)Nc1ccc(Cl)cc1	none
COc1ccc(C(=O)CC(C(=O)c2ccccc2)c2ccccc2)cc1 (centres undefined)	S1P1 ag 102.2
COC(=O)c1cnn(-c2ccc(Cl)cc2)c1C=Nc1ccc(C)cc1	none
O=c1c2ccccc2oc2cc(O)ccc12	none
CCOC(=O)C1CCCN(C(=O)c2ccc(OC)c(OC)c2)C1 (centres undefined)	none
CCCc1c(Cc2c(F)cccc2Cl)c(=O)oc2cc(OC(=O)COC)ccc12	none
COc1ccc(/C=C/c2nc(-c3ccc(OS(=O)(=O)N(C)C)cc3)no2)c(Cl)c1OC	none
Cc1nn(-c2ccccc2)nc1CNC(=O)C1=Cc2ccccc2OC1	NOTCH agonist 2.3
COC(=O)/C=C1\SC(=Nc2ccc(Cl)cc2)N(c2ccc(Cl)cc2)C1=O	KOR antag MB 64.9
Cc1nc2nc(N)[nH]c(=O)c2nc1C	S1P1 ag 110.9
O=C1NNC(SCc2ccc(Br)cc2)=Nc2ccccc21	S1P1 ag 96.5
O=c1c2cc([N+](=O)[O-])ccc2oc2ncccc12	NOTCH agonist 3.0
N#C/C(NCc1cccs1)=C(\C#N)NCc1c(F)cccc1Cl	none
COC(=O)c1cnn(-c2ccc(Cl)cc2)c1C=C(C#N)C#N	KOR antag MB 74.7
Cc1nc(-c2cc(C#N)c(NCc3ccccc3)nc2C)cs1	S1P1 ag 84.6
Cc1csc2c(=O)n(CCN3CCSCC3)c(=O)[nH]c12	none
Cc1cn[nH]c1-c1cccs1	none
O=[N+]([O-])c1ccc(-c2ccc(/C=N/NC(=S)Nc3cccc(F)c3)o2)cc1	KOR antag MB 151.8
CCOc1ncnc2c1nnn2Cc1ccccc1Cl	rat GALR2 agon 20.3
CSc1nnc(-c2ccc(S(=O)(=O)N=S(C)(=O)c3ccc(Cl)cc3)s2)n1C (centres undefined)	none
CCOC(=O)C1CCN(c2ccc(C(C)=O)cc2NC(=S)Nc2cc(Cl)ccc2Cl)CC1	NOTCH agonist 5.9
Cc1ccc([N+](=O)[O-])c(NS(=O)(=O)c2cc(Cl)c(Cl)cc2Cl)c1	S1P1 ag 87.3
COCCOc1cc2ncnc(N3CCC(C(=O)O)CC3)c2cc1OCCOC	S1P1 ag 113.4
CCOC(=O)c1csc(N/N=C2\CCc3ccccc32)n1	PME-1 Maybr inh 61.5
Clc1ccc2nc3c(nc2c1)Nc1ccccc1S3	KOR antag MB 90.3 (no result: NOTCH agonist)
O=[N+]([O-])c1cccnc1SCc1csc2ccc(Cl)cc12	S1P1 ag 105.5
COC(=O)c1cccc(NC(=O)NC(=O)c2cccs2)c1	rat GALR2 agon 16.2
CCOc1ccc(NC(=O)c2cc(C)n(C)n2)cc1	S1P1 ag 125.7
O=[N+]([O-])c1cc(C2SCCS2)ccc1SCc1ccco1	S1P1 ag 99.5
COc1ccc(-c2cc3c(=O)oc4ccccc4c3[nH]2)cc1	none
CCOC(=O)c1c(C)csc1NC(=O)Nc1c(Cl)cccc1Cl	none
S=C1SCN(Cc2ccncc2)CN1Cc1ccncc1	none
O=C(COc1ccc(C2SCCS2)cc1)Nc1cc(Cl)cc(Cl)c1	PME-1 Maybr inh 123.6
CC12CCC(=O)C=C1CCC2=O (centres undefined)	TLR4 MyD88 blk 53.0
CCOC(=O)c1ccc(N2CC3CCCCN3C2c2cccc(OC)c2O)cc1 (centres undefined)	KOR antag MB 59.9
Fc1cccc(NC(=S)Nc2ccc3ccccc3c2)c1	none
COc1ccccc1NC(=O)NCCN1CCN(Cc2ccccc2)CC1	KOR antag MB 80.2
CC(=O)Nc1cccc(OCCCNS(=O)(=O)c2ccc(Oc3cccc(Cl)c3C#N)cc2)c1	S1P1 ag 93.4
COc1ccc(-c2nc(-c3cccc(C)c3)no2)cc1OC	S1P1 ag 96.8
CCOC(=O)c1c(C)csc1NC(=O)c1cccs1	rat GALR2 agon 18.6
CCOC(=O)c1ccc(N2CCOCC2)c(NC(=S)Nc2cccc(SC)c2)c1	none
Cc1c(Cc2c(Cl)cccc2Cl)c(=O)oc2cc(O)ccc12	PME-1 Maybr inh 32.8
Cc1cc(C)n(-c2ncnc3c2nnn3Cc2ccccc2Cl)n1	none
